This note sets out measurements from PubChem BioAssay.

Results filed as inconclusive are left out. Active and inactive are the calls of the source.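 Rule for the calls, unless noted: active = viability loss from added drug above about 55%, and viability with drug at most 40%, in both replicates (limit read from the data, passing the limit was not always enough); inconclusive = both conditions met in only one replicate; inactive = neither replicate meets both conditions.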

A short description of experiment [1]: Her2 expression decrease, cell viability multiplex – SKBR3 breast tumor cells, AlphaScreen, ATP viability, primary screen (AID 461;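 active = Her2 level under about 52% in both replicate screens, with viability over 70% of control, limit read from the data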;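 for Her2 level: lower value means less Her2 protein in the cells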;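 for viability: percent of carrier control wells set as 100% viability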). The conditions noted are these: SKBR3 Her2 protein level, 18-24 h, measured here: SKBR3 viability, ATP luminescence, at 10 µM.
Experiment [2] addresses Receptor tyrosine-protein kinase erbB-2 (Homo sapiens) (UniProt P04626). The description is as above. Particulars: 18-24 h, at 10 µM, stronger effect = lower value.
Experiment [3] in a line: reduced viability of SK-BR-3 breast cancer cells – cell-based, 24 h, human, pilot screen (AID 572;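 active = viability at or below 10% of carrier control in both of two separate runs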;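 note: compound exposure lasted between 18 and 24 h rather than exactly 24 h; 100% = carrier-treated control wells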). The conditions noted are these: SK-BR-3 viability, CellTiter-Glo luminescence, at 10 µM, stronger effect = lower value.
Experiment [4] in a line: HUVEC growth inhibition – cell-based, human, primary screen (AID 575;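 active = viability at or below 30% in both replicate assays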;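 note: 100% = median of untreated cell wells with 0.1% DMSO on each plate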). The conditions noted are these: HUVEC proliferation, CellTiter-Glo luminescence, 72 h; at 10 µM; stronger effect = lower value.
The nature of experiment [5]: H69AR cell proliferation blockers – human, duplicate replicates, primary screen (AID 580;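 active = viability at or under a set limit in both replicates, limit being median viability minus 3 SD, cut at about 48% in these data, passing the limit was not always enough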;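 note: 100% = mean luminescence of untreated wells and 0% = no signal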). The conditions noted are these: H69AR lung tumor cells viability, ATP luminescence, 72 h; at 10 µM; stronger effect = lower value.
The nature of experiment [6]: MRP1 drug-resistance reversers in H69AR cells – cell-based, doxorubicin co-treatment, pilot screen (AID 601). Particulars: CellTiter-Glo, 72 h, at 10 µM; for differential viability (reversal): stronger effect = higher value.
Experiment [7] is described as follows: yeast transport mutant growth inhibition pilot in 384-well plates, post-Golgi transport modulator project (AID 636; in the data active = inhibition above about 31%). Particulars: absorbance 615 nm, about 18 h, stronger effect = higher value.
Experiment [8] is described as follows: growth suppression of yeast trafficking mutant, preliminary HTS, modulators of trafficking downstream of Golgi apparatus project, 1536-format plate, OD 615 nm (AID 637; in the data active = inhibition above about 30%). The conditions noted are these: yeast transport mutant growth, absorbance 615 nm, 18 h; stronger effect = higher value.
A short description of experiment [9]: S. cerevisiae growth inhibition in permissive medium (OD615), pilot counter-assay for S. cerevisiae lifespan shortening project, permissive growth control (AID 705;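 active = growth inhibition above 25% in both replicates, a cutoff set 3 SD above the mean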). Particulars: OD615, 24 h, at 10 µM, stronger effect = higher value.
A short description of experiment [10]: S. cerevisiae growth inhibition in restrictive medium, OD615, pilot screen, restrictive growth control, yeast lifespan reduction project (AID 706;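 active = growth inhibition above a set limit, 3 SD over mean compound inhibition, in both replicates, cut at about 43% in these data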;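 note: modified DeaD lifespan yeast strain shifted to restrictive glucose medium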). The conditions noted are these: OD615, 48 h, at 10 µM, stronger effect = higher value.
A short description of experiment [11]: doxorubicin toxicity protection in MRP-1 cells – H69AR cells, CellTiter-Glo, duplicate, MRP-1 activator project, pilot screen (AID 807;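 active = viability increase at or above a cutoff of the median across tested compounds plus 3 SD, cut at about 8.5% in these data, passing the limit was not always enough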;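 note: compound pretreatment 18-22 h then 72 h combined with doxorubicin; 0% = doxorubicin alone and 100% = vehicle without doxorubicin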). The conditions noted are these: H69AR viability with doxorubicin, CellTiter-Glo luminescence; at 10 µM; stronger effect = higher value.
A short description of experiment [12]: viability of HCT116 without oncogenic beta-catenin – human colon tumor cells, pilot screen (AID 823;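 active = cell viability at or below a set limit in both duplicate runs, the limit being the all-compound median minus 4 SD, cut at about 23% in these data, passing the limit was not always enough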;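 note: 0% = wells killed by 20 µM Hyamine and 100% = untreated DMSO cell wells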). The conditions noted are these: HCT116 beta-catenin knockout viability, CellTiter-Glo, 60 h; at 10 µM; stronger effect = lower value.
A short description of experiment [13]: viability of PTEN-null HCT116 cells – cell-based, HCT116 clonal line, CellTiter-Glo, pilot screen (AID 824;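 active = viability at or below 27.92% in each of two runs, the all-compound median minus 4 SD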;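 note: 0% = 20 µM Hyamine control and 100% = vehicle cell control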). The conditions noted are these: HCT116 PTEN-deleted viability, 60 h, at 10 µM, stronger effect = lower value.
Experiment [14] in a line: RAM pathway blockade in budding yeast – dse1pr::URA3 reporter, 5-FOA selection, pilot screen (AID 869;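 active = inhibition over a set limit, the all-compound mean plus 3 SD, in both replicate runs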;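 note: 0% = DMSO wells with no growth and 100% = 10 µM 1-NA-PP1 with full growth; RAM network block rescues cells from 5-FOA so hits raise OD615 growth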). Particulars: S. cerevisiae dse1pr::URA3 5-FOA growth, OD615, 2 d; at 10 µM; stronger effect = higher value; strain carries analog-sensitive mutant Cbk1 kinase.
Experiment [15] is described as follows: RAM signaling pathway blockade in yeast – S. cerevisiae, Pdr1DBD-CYC8 efflux-inhibited sensitized strain, primary screen (AID 1298;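 active = RAM network inhibition above 8.4% in each of two replicates, 3 SD over the compound average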;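 note: 0% = DMSO untreated cells without growth and 100% = 10 µM 1-NA-PP1 full growth; higher means more yeast growth rescued from 5-FOA killing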). The conditions noted are these: S. cerevisiae cbk1-as DSE1-URA3 strain, 5-FOA growth OD615, 2 d; at 50 µM; stronger effect = higher value.
Where [16] appears, read: H69AR cells + 2 uM doxorubicin, measured here: viability with 2 uM doxorubicin, stronger effect = lower value.
[17] abbreviates: H69AR cells, compound alone cytotoxicity.

Chain of Receptor tyrosine-protein kinase erbB-2 (Homo sapiens) (P04626 whole entry, looked up): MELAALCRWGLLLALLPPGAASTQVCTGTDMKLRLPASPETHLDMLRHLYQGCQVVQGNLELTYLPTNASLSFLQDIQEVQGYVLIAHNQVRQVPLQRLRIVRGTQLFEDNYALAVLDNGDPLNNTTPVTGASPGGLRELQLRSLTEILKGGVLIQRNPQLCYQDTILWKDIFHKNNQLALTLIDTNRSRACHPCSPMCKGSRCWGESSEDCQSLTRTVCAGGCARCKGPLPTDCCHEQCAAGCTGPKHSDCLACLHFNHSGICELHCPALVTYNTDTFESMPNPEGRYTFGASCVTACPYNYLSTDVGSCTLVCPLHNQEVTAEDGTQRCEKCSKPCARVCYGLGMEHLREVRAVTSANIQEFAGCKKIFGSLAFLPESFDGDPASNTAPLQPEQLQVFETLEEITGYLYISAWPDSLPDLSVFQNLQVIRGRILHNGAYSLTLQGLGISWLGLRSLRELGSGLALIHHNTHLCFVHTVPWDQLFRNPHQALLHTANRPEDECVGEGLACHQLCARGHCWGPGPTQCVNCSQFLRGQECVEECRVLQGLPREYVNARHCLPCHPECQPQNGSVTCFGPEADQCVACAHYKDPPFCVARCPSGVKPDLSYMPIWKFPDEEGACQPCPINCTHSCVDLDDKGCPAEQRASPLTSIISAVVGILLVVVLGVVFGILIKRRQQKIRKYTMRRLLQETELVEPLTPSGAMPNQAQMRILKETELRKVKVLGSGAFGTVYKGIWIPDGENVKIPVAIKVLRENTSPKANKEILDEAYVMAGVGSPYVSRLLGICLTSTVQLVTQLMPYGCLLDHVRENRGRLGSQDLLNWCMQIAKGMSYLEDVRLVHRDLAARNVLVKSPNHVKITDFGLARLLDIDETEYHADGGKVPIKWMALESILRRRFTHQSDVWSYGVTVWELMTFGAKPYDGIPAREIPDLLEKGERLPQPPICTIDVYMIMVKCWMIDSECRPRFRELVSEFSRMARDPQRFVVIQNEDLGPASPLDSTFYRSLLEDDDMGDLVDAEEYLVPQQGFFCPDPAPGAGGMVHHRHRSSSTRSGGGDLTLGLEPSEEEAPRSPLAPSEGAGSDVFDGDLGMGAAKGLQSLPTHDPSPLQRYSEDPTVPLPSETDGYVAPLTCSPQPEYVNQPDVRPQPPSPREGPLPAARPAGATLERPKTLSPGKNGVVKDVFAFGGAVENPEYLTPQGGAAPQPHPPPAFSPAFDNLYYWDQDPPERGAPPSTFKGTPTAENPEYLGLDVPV

`COc1cccc(C2C(C(N)=O)=C(C)Nc3nc(CCCO)nn32)c1OC` (stereo not drawn): the viability in experiment [1] was 102%; in [3], 102% (inactive); in experiment [4], 93.8% (inactive); in [5] it was 96.4% (inactive); in experiment [6] (setting [16]), 97.5%; in experiment [6] (setting [17]) it was 96.4%. Also, the viability in experiment [12] is 105% (inactive); in [13], 104% (inactive). In addition, the Her2 level in experiment [2] is 103% (inactive). Further, the differential viability (reversal) in experiment [6] (H69AR cells + 2 uM doxorubicin) is -1.08% (inactive). For the same molecule, the inhibition in experiment [7] is 0.93% (inactive); in [8], -3.67% (inactive); in experiment [14] it was 0.085% (inactive). In addition, the growth inhibition in [9] is -8.7% (inactive); in [10] it was 14.1% (inactive). The viability increase in experiment [11] is -0.88% (inactive). The RAM network inhibition in experiment [15] is 0.27% (inactive).

On to `CCOc1ccc(NC(=O)CSc2nnc(COc3c(C)cccc3C)o2)cc1`, for which the viability was 95% in experiment [1]; 95% (inactive) in [3]; 86.7% (inactive) in experiment [4]; 80.6% (inactive) in [5]; 86.3% in [6] (setting [16]); 80.6% in experiment [6] (setting [17]). In addition, the viability in experiment [12] was 98.9% (inactive); in experiment [13], 98.3% (inactive). Further, the Her2 level in experiment [2] is 102% (inactive). Moreover, the differential viability (reversal) in experiment [6] (H69AR cells + 2 uM doxorubicin) is -5.7% (inactive). The inhibition in [7] was -4.93% (inactive); in experiment [8], -2.83% (inactive); in experiment [14], 3.71% (inactive). For the same molecule, the growth inhibition was -9.38% (inactive) in experiment [9] and -14.3% (inactive) in [10]. For the same molecule, the viability increase in experiment [11] was -1.9% (inactive). In addition, the RAM network inhibition in experiment [15] is 8.74% (inactive).

On to `Cc1nnc2n(-c3ccc(Cl)cc3)c(=O)c3c4c(sc3n12)CN(C)CC4`, for which the viability was 84% in [1]; 84% (inactive) in experiment [3]; 103% (inactive) in [4]; 91.6% (inactive) in experiment [5]; 103% in [6] (setting [16]); 91.6% in experiment [6] (setting [17]). Also, the viability in experiment [12] was 112% (inactive); in [13], 93.1% (inactive). For the same molecule, the Her2 level in [2] was 98% (inactive). The differential viability (reversal) in experiment [6] (H69AR cells + 2 uM doxorubicin) is -11.4% (inactive). For the same molecule, the inhibition in [7] is -4.94% (inactive); in [8] it was -4.1% (inactive); in experiment [14] it was 0.945% (inactive). Also, the growth inhibition in experiment [9] is -4.76% (inactive); in experiment [10] it was -10.1% (inactive). For the same molecule, the viability increase in experiment [11] is -1.73% (inactive). Further, the RAM network inhibition in experiment [15] was 2.13% (inactive).

Regarding `Oc1ccc(Cl)cc1-c1cc(-c2ccccc2)n[nH]1`, the viability is 55.5% in experiment [1]; 55.5% (inactive) in experiment [3]; 7.56% (active) in experiment [4]; 6.37% (active) in [5]; 13.9% in [6] (setting [16]); 6.37% in experiment [6] (setting [17]). The viability was 16% (active) in [12] and 23.1% (active) in experiment [13]. The Her2 level in [2] is 61% (inactive). Moreover, the differential viability (reversal) in experiment [6] (H69AR cells + 2 uM doxorubicin) is -7.55% (inactive). For the same molecule, the inhibition in experiment [7] was -0.53% (inactive); in [8] it was 100% (active); in experiment [14] it was 1.59% (inactive). Moreover, the growth inhibition in experiment [9] was -1.5% (inactive); in experiment [10], -6.9% (inactive). For the same molecule, the viability increase in experiment [11] was -7.82% (inactive). Besides, the RAM network inhibition in experiment [15] was 8.32% (inactive).

Consider `Cc1onc(-c2c(Cl)cccc2Cl)c1C(=O)NCC1CCCO1` (stereo not drawn), for which the viability is 111% in experiment [1]; 111% (inactive) in [3]; 97.7% (inactive) in experiment [4]; 111% (inactive) in experiment [5]; 95.2% in experiment [6] (setting [16]); 111% in experiment [6] (setting [17]). The results for the viability in [12] and in experiment [13] were 91.7% (inactive) and 92.9% (inactive), respectively. In addition, the Her2 level in experiment [2] is 104% (inactive). The differential viability (reversal) in experiment [6] (H69AR cells + 2 uM doxorubicin) was 16% (inactive). The inhibition was -4.59% (inactive) in experiment [7], -5.74% (inactive) in [8] and -1.21% (inactive) in [14]. In addition, the figures for the growth inhibition in experiment [9] and in [10] were 6.24% (inactive) and -5.78% (inactive), respectively. In addition, the viability increase in experiment [11] was -1.12% (inactive). Moreover, in experiment [15], the RAM network inhibition was -0.45% (inactive).

As for `Cn1c(=O)oc2cc(S(=O)(=O)N3CCCC(C(=O)NCC4COc5ccccc5O4)C3)ccc21` (stereo not drawn), the viability was 77% in experiment [1]; 77% (inactive) in experiment [3]; 83.6% (inactive) in experiment [4]; 94% (inactive) in experiment [5]; 90.9% in experiment [6] (setting [16]); 94% in experiment [6] (setting [17]). Besides, the figures for the viability in experiment [12] and in [13] were 86% (inactive) and 90.4% (inactive), respectively. In [2], the Her2 level was 79.5% (inactive). In addition, the differential viability (reversal) in experiment [6] (H69AR cells + 2 uM doxorubicin) is 3.15% (inactive). Besides, the inhibition in experiment [7] was 0.8% (inactive); in experiment [8], -2.79% (inactive); in experiment [14], 0.04% (inactive). The values for the growth inhibition in experiment [9] and in experiment [10] were -11.9% (inactive) and -20.4% (inactive), respectively. Moreover, the viability increase in [11] is 3.09% (inactive). Further, the RAM network inhibition in [15] was 4.73% (inactive).

Take `CCN1CCN(CCCNC(=O)c2cc3sccc3n2CC)CC1`: the viability in [1] was 96.5%; in experiment [3], 96.5% (inactive); in experiment [4], 99% (inactive); in experiment [5] it was 89.4% (inactive); in [6] (setting [16]), 91%; in experiment [6] (setting [17]) it was 89.4%. The viability in [12] is 96.9% (inactive); in experiment [13] it was 98.6% (inactive). The Her2 level in experiment [2] was 120% (inactive). Moreover, the differential viability (reversal) in experiment [6] (H69AR cells + 2 uM doxorubicin) was -1.6% (inactive). In addition, the figures for the inhibition in [7], in [8] and in [14] were -0.27% (inactive), 3% (inactive) and 0.865% (inactive), respectively. The growth inhibition is -3.32% (inactive) in experiment [9] and -3.54% (inactive) in [10]. The viability increase in experiment [11] was -1.72% (inactive). Besides, in experiment [15], the RAM network inhibition is 1.23% (inactive).

Turning to `Cc1nc2ccccc2c2oc(C(=O)NCCCN3CCCC3=O)cc12`, the viability is 91% in experiment [1]; 91% (inactive) in [3]; 84.3% (inactive) in experiment [4]; 91.8% (inactive) in experiment [5]; 77.9% in [6] (setting [16]); 91.8% in experiment [6] (setting [17]). Also, the viability in experiment [12] is 94.5% (inactive); in experiment [13], 96.8% (inactive). The Her2 level in experiment [2] is 97.5% (inactive). Further, in [6] (H69AR cells + 2 uM doxorubicin), the differential viability (reversal) is 13.9% (inactive). Besides, the inhibition is -5.73% (inactive) in experiment [7], -2.62% (inactive) in experiment [8] and 1.9% (inactive) in experiment [14]. The growth inhibition in [9] is -0.475% (inactive); in experiment [10], -1.4% (inactive). The viability increase in experiment [11] is -1.47% (inactive). Also, in experiment [15], the RAM network inhibition is 6.62% (inactive).

`CS(=O)(=O)NCCSCc1c(F)cccc1Cl`: the viability is 89.5% in experiment [1]; 89.5% (inactive) in experiment [3]; 100% (inactive) in experiment [4]; 102% (inactive) in [5]; 89.7% in experiment [6] (setting [16]); 102% in experiment [6] (setting [17]). Also, the viability was 96.2% (inactive) in experiment [12] and 91.9% (inactive) in [13]. Further, the Her2 level in [2] is 107% (inactive). Moreover, the differential viability (reversal) in experiment [6] (H69AR cells + 2 uM doxorubicin) was 12.5% (inactive). For the same molecule, the inhibition in [7] was 0.4% (inactive); in experiment [8] it was -8.06% (inactive); in [14], 1.1% (inactive). Further, the figures for the growth inhibition in [9] and in experiment [10] were -2.46% (inactive) and -2.41% (inactive), respectively. For the same molecule, the viability increase in [11] was 0.04% (inactive). Moreover, in experiment [15], the RAM network inhibition is 1.27% (inactive).
